Measured values: PubChem BioAssay
Calls of active or inactive are those of the source.

Legend:
Albumin (Bos taurus) = Albumin (Bos taurus) (UniProt P02769); test: bovine serum albumin binders on microarray, profiling panel, artefact control for SMM control protein annotation, biochemical, small-molecule microarray, Alexa647 label, 635/667 nm fluorescence (AID 1118); settings: BSA-A647 binding, fluorescence 635 nm, higher = more signal;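 further: score merges 667 nm emission intensity and signal-to-noise per printed compound spot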
[1] = small-molecule microarray binders of probe aXIP, primary screen, biochemical, NeuroSMM set, 635/667 nm fluorescence (AID 1119); settings: higher = more signal, called active from +8 up or from −8 down;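 further: probe is the protein aXip251-270 applied at 1 µg/mL to compound-printed slides; binding of probe to printed compounds measured as 667 nm fluorescence plus signal to noise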
[2] = small-molecule binders of probe aNOTCH3, primary screen, biochemical, small-molecule microarray, 635/667 nm fluorescence (AID 1120); settings: higher = more signal;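 further: probe is a biotin-tagged antibody raised against NOTCH3 rather than NOTCH3 protein; score merges spot fluorescence near 667 nm with spot signal to noise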
[3] = small-molecule binders of probe aNOTCH2, primary screen, biochemical, small-molecule microarray, 635/667 nm fluorescence (AID 1121); settings: higher = more signal;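 further: score merges feature fluorescence read at 667 nm with its signal to noise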
[4] = molecular target: Carbonic anhydrase 2 (Homo sapiens) (UniProt P00918); test: CAII small-molecule binders, profiling panel, biochemical, small-molecule microarray, Alexa647-labelled CAII (AID 1122); settings: CAII-A647 binding fluorescence, higher = more signal
[5] = COS7 lysate on small-molecule microarray, probe aHis, 635 nm (AID 1123); settings: COS7 cell lysate, fluorescence, higher = more signal;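 further: z-score combines 667nm fluorescence intensity with signal-to-noise per printed compound spot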
[6] = compound binding in COS7 lysate, probe aLAP1, primary screen, cell lysate, small-molecule microarray (AID 1124); settings: probe aLAP1, fluorescence, higher = more signal;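 further: lysate comes from COS7 cells expressing LAP1 and is applied at 0.3 µg/mL; score merges spot fluorescence near 667 nm with signal-to-noise over triplicate slides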
Sam68 (KHDRBS1) = test: Sam68 small-molecule binders, primary screen, biochemical, small-molecule microarray, 635 nm fluorescence (AID 1125); settings: small-molecule microarray binding, higher = more signal;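 further: score merges 667 nm channel intensity with signal to noise over triplicate slides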
[7] = system: Chordin-like protein 2 (CHRDL2); test: CHRDL2 small-molecule binders, primary screen, biochemical, small-molecule microarray, 635 nm fluorescence (AID 1126); settings: small-molecule microarray binding, fluorescence 635 nm; higher = more signal;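 further: printed compound slides probed with Chrdl2 protein at 4 µg/mL for 1 h at 4 C; score merges 667 nm emission intensity with signal to noise over three replicate slides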
[8] = molecular target: Concanavalin-A (Canavalia ensiformis) (UniProt P02866); test: ConA small-molecule binders, primary screen, artefact control for SMM control protein annotation, biochemical, small-molecule microarray, Alexa647 label, 635 nm (AID 1127); settings: ConA-A647 binding fluorescence, higher = more signal;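 further: z combines 667 nm emission intensity with signal-to-noise across three replicate slides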
Concanavalin-A (Canavalia ensiformis), sequence (P02866 whole entry, looked up): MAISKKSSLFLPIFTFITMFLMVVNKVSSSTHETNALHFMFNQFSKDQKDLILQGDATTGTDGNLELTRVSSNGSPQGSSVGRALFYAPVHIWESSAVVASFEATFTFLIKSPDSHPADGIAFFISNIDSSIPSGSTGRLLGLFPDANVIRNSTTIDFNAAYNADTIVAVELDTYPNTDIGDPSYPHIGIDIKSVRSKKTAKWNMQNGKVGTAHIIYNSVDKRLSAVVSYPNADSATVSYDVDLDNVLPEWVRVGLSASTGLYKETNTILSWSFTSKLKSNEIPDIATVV

Albumin (Bos taurus), sequence (P02769 whole entry, looked up): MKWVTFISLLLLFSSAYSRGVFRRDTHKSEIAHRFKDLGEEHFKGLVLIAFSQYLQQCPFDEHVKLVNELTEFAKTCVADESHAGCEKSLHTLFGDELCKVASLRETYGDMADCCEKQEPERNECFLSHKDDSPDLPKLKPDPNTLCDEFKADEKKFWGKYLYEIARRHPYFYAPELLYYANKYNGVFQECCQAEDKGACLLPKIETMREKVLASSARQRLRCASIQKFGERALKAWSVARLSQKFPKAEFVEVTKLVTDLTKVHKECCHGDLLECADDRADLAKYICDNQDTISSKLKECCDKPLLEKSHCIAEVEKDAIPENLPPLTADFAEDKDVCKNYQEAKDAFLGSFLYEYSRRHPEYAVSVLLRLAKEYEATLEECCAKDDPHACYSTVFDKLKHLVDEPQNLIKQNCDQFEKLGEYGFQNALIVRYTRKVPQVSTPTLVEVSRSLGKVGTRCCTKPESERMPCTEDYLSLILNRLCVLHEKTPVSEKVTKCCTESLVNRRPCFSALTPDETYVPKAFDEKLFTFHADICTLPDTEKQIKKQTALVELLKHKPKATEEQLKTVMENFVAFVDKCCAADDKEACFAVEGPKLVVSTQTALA

SMILES | composite z-score (Albumin (Bos taurus)) | composite Z-score [1] | composite z-score [2] | composite z-score [3] | composite z-score [4] | composite z-score [5] | composite z-score [6] | composite z-score (Sam68 (KHDRBS1)) | composite z-score [7] | composite z-score [8]
O=C(NCCO)C1=C[C@H](Oc2ccccc2I)[C@@H](O)[C@H](N(Cc2ccco2)C(=O)Cc2ccccc2)C1 | -0.884 | 0.524 (inactive) | -0.0014 | -0.0956 | -0.17 | -0.604 | -0.0107 | -0.24 | 0.607 | -0.981
CC(C)N1C(=O)c2ccccc2[C@](C)(C(=O)NCCN2CCOCC2)[C@@H]1c1ccc(CO)cc1 | 0.406 | -0.523 (inactive) | -0.0697 | -0.195 | 0.766 | 2.48 | 0.385 | 0.359 | -1.12 | -0.0721
COC(=O)[C@@]1(Cc2ccc(OC)cc2)[C@H]2c3cc(C(=O)N4CCCC4)n(Cc4ccc(O)c(OC)c4)c3C[C@H]2CN1C(=O)c1ccccc1 | 1.06 | 1.64 (inactive) | 1.18 | 0.437 | 0.845 | 3.32 | 1.09 | 0.535 | 0.114 | 0.988
COC(=O)[C@@]1(Cc2ccc(OC)cc2)[C@H]2c3cc(C(=O)N4CCCC4)n(Cc4ccc(C)c(F)c4F)c3C[C@H]2CN1C(=O)c1ccccc1 | 1.05 | -0.572 (inactive) | 0.538 | 0.223 | 0.744 | 3.22 | 0.345 | 1.3 | -0.596 | 1.15
CN1C(=O)C2C=CC(C(O)C#Cc3ccccc3)N(N3CCCCC3)C2C1=O (stereo not given) | 0.268 | 1.04 (inactive) | 1.15 | 0.519 | 0.798 | 0.19 | 1.3 | -0.156 | 0.111 | 0.82
CN(C)CCCCCCNC(=O)[C@H]1C[C@H]2C(=O)N3CCC[C@H]3C(=O)N2[C@H]1c1ccc(O)cc1 | -0.584 | 0.233 (inactive) | 0.377 | -0.0438 | 0.561 | 2.04 | 0.81 | 1.34 | 1.43 | 1.22
COC(=O)[C@]1(CCC(=O)OC(C)(C)C)N=C(c2ccc(OCCCO)cc2)O[C@@H]1c1ccccc1CN=[N+]=[N-] | -0.325 | -1.26 (inactive) | -0.0284 | 0.0059 | 0.675 | 1.72 | -0.46 | 0.866 | -1.04 | 0.779
CC(C)NC(=O)[C@@]1(C)c2ccccc2C(=O)N(Cc2cc(C(F)(F)F)cc(C(F)(F)F)c2)[C@H]1c1ccc(CO)cc1 | -0.47 | -0.0197 (inactive) | -0.165 | -0.123 | 0.689 | 2.07 | -0.208 | 0.784 | -1.39 | 0.0957
CC1CC/C=C\[C@H]2OC34C=CCN(C(C)(C)C)C(=O)[C@H]3N(C(C)CO)C(=O)[C@@H]4C2C(=O)O1 (stereo not given in full) | -0.92 | -0.0245 (inactive) | -0.122 | -0.13 | 0.4 | -0.187 | 0.199 | -1.47 | -0.454 | -2.17
CC1(C)[C@@H]2CC(C(O)C3C=CC4C(=O)N(Cc5ccccc5)C(=O)C4N3n3cnnc3)=C[C@H]1C2 (stereo not given in full) | 0.925 | -0.132 (inactive) | -0.0079 | -0.0866 | 0.651 | 1.39 | 0.641 | 1.34 | 0.371 | 0.39
C=C[C@H](OC)[C@@H](OC(=O)Nc1ccc(OC)cc1)c1ccc(O)c(F)c1 | -1.15 | 0.111 (inactive) | -0.333 | -0.217 | 0.562 | 2.28 | 0.953 | 0.96 | -1.85 | -1.15
CCC(CC)C(O)C1C=CC2C(=O)NC(=O)C2N1Nc1ccc(Cl)cc1Cl (stereo not given) | 0.869 | 0.818 (inactive) | 0.237 | 0.0333 | 0.654 | 2.18 | 1.02 | 0.887 | -0.381 | 1.06
Cc1ccc(S[C@]2(C(=O)NC3CC3)CC(=O)N(Cc3ccccc3)[C@@H]2c2ccc(CO)cc2I)cc1 | 0.596 | -0.35 (inactive) | -0.209 | 0.0012 | 0.742 | 2.25 | 0.337 | 0.0282 | -0.682 | -0.391
[N-]=[N+]=NCc1ccccc1C[C@]1(C(N)=O)COC(c2ccc(OCCCO)cc2)=N1 | 0.624 | 0.155 (inactive) | 0.0225 | 0.106 | 0.656 | 2.24 | 1.29 | 0.48 | -0.846 | 0.556
Cc1ccc(N2C(=O)c3ccccc3[C@@H](C(=O)NC3CC3)[C@@H]2c2ccc(CO)cc2)nc1 | -0.301 | -0.648 (inactive) | -0.481 | -0.165 | 0.677 | -0.663 | 0.653 | -2.27 | -1.97 | -0.616
COC(=O)[C@@]1(CCC(=O)OC(C)(C)C)N=C(c2ccc(OCCCO)cc2)O[C@H]1c1ccccc1N=[N+]=[N-] | 0.373 | 0.455 (inactive) | -0.076 | -0.127 | 0.508 | 1.95 | 0.333 | 0.201 | -0.436 | 0.721
